Assay [1] can be described thus: P. berghei load reduction in hepatocytes – cell-based, HepG2, luciferase luminescence, HepG2 viability, primary screen (AID 624349; in the data active means parasite load remaining mostly below about 12%, no sharp cut-off; inactive means mostly above about 10%;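 further: 100% = mean of DMSO negative control wells on the same plate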). The following applies: P. berghei liver stage in HepG2, luciferase luminescence, concentration not given here; parasite load remaining: stronger effect = lower value; viability: measured here: HepG2 viability without parasites.
Assay [2] has as its system Hepatitis C virus NS3 helicase. In words: blockers of NS3h binding to ssDNA – biochemical, fluorescence polarization, LOPAC1280 library, primary screen (AID 687035; in the data active means inhibition above about 37%). The following applies: Purified HCV NS3 helicase, Cy5-dT15 ssDNA binding fluorescence polarization; stronger effect = higher value; concentration not given here.
The nature of assay [3]: compounds altering Cy5-DNA-NS3h complex signal – biochemical, LOPAC1280, artefact control for HCV NS3 helicase inhibitor project (AID 687037; call rule not given here). The following applies: Cy5-DNA-NS3h complex fluorescence interference counterscreen.
A short description of assay [4]: viability loss in pontine glioma line – cell-based, JHH-DIPG-1, MIPE4.0, CellTiter-Glo, qHTS, dose response (AID 1347062; cut-off not given, nearly all actives have AC50 up to about 27 µM;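 on AC50: cells exposed to compound for two days before readout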). The following applies: JHH-DIPG-1 viability, CellTiter-Glo ATP luminescence.
The nature of assay [5]: viability loss in pontine glioma line – cell-based, SU-DIPG-IV, MIPE4.0, CellTiter-Glo, qHTS, dose response (AID 1347063).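 Further: compound exposure lasted 48 hours before the viability readout.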 The following applies: CellTiter-Glo ATP luminescence.
The nature of assay [6]: growth inhibition of DIPG cells – cell-based, MIPE5.0 library, qHTS (AID 1347068; cut-off not given, nearly all actives have IC50 up to about 30 µM). The following applies: SU-DIPG-XXV viability.
A short description of assay [7]: viability loss with induced miR-34 in A549 – imaging, A549 dox-inducible miR-34, nuclei and caspase counts, primary screen (AID 1347080;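 active means compounds whose cell count with miR-34 switched on is under 0.7 times the count with it off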). The following applies: A549 miR-34 inducible, Hoechst nuclei count, 48 h.
Assay [8] in a line: blockers of cellular phospholipid synthesis – cell-based, LOPAC library, screen 4, primary screen (AID 1347384; call rule not given here). The following applies: animal cells, phospholipid biosynthesis inhibition screen; at 10 µM.
Assay [9] can be described thus: galactose survival enhancers in mitochondrial complex I cybrids – cell-based, galactose medium, ATP luminescence, primary screen (AID 1645843;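 active means z-score of at least 1.8 in each of two replicates, scored against plate mean and spread of sample wells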;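 further: positive z means more ATP and so rescue of galactose-driven cybrid death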). The following applies: complex I mutant cybrid cells, 72 h, stronger effect = higher value.
Assay [10] is described as follows: viability loss in pontine glioma line – cell-based, SU-DIPG-XIII, MIPE5.0, CellTiter-Glo, qHTS, dose response (AID 1347064; cut-off not given, nearly all actives have AC50 up to about 23 µM). The following applies: CellTiter-Glo ATP luminescence.
Assay [11] in a line: viability loss in pontine glioma line – cell-based, SU-DIPG-XXV, MIPE5.0, CellTiter-Glo, qHTS, dose response (AID 1347065; cut-off not given, nearly all actives have AC50 up to about 26 µM;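 further: cells exposed to compound for 48 hours before ATP readout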). The following applies: CellTiter-Glo ATP luminescence.
Assay [12] in a line: growth inhibition of DIPG cells – cell-based, MIPE4.0 library, CellTiter-Glo luminescence, qHTS (AID 1347066).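 Further: cells exposed to compound for 48 hours before readout.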 The following applies: SU-DIPG-VI viability, CellTiter-Glo ATP luminescence.
Assay [13] can be described thus: liver-stage malaria parasite load reduction – cell-based, known kinase inhibitor set, luminescence, hepatoma host viability (AID 624392; call rule not given here;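 further: infected cells incubated roughly two days before readout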). The following applies: Plasmodium liver stage in hepatoma cells, luciferase luminescence, concentration not given here; liver cell % of control: measured here: host liver cell viability; parasite % of control: stronger effect = lower value.

The nature of assay [14]: MELAS cybrid and Rieske KO viability enhancers – cell-based, MELAS cybrids, Rieske KO mouse fibroblasts, CellTiter-Glo, primary screen (AID 1508586;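 active means mean z-score across replicates of 1.96 or higher in either the MELAS or the Rieske mutant cell line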;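 further: z relative to plate mean and SD of compound and empty wells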). The following applies: low glucose.
Assay [15] deals with NAD(+) hydrolase SARM1 (Homo sapiens) (UniProt Q6SZW1). In words: blocking NAD cleavage by SARM1 SAM-TIR – cell lysate, NAD-Glo luminescence (AID 1508614;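 active means compound whose remaining NAD level is above about 45 nM, limit read from the data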). The following applies: SAM-TIR HEK293T lysate NADase, at 1 µM, stronger effect = higher value.
Sequence of NAD(+) hydrolase SARM1 (Homo sapiens) (Q6SZW1 whole entry, looked up, the tested form may be a part): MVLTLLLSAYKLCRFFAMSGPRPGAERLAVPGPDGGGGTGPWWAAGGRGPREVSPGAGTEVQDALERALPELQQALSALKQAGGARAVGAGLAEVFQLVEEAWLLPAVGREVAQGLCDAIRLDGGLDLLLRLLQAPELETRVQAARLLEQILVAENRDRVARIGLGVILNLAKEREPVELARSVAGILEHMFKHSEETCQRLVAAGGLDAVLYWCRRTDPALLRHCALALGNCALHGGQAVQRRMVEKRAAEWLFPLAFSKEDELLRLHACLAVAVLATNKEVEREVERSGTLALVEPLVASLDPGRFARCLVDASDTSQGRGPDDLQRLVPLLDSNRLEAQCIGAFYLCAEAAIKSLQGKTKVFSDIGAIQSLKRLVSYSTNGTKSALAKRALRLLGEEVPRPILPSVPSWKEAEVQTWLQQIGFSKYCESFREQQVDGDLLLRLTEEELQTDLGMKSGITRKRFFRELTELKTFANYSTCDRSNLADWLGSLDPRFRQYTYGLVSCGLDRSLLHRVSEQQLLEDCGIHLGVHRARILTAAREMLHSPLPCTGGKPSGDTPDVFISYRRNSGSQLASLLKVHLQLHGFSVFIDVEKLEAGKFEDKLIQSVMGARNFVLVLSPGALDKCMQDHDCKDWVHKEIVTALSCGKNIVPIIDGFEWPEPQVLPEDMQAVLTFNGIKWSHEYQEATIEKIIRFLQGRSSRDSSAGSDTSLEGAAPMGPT
Assay [16] concerns the target Mitogen-activated protein kinase 7 (Homo sapiens) (UniProt Q13164). Nature of the assay: Gal4-ERK5 driven luciferase induction – cell-based, HTS, primary screen (AID 1508626;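 active means luciferase signal above three times the same-plate solvent-only control wells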;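 further: luciferase driven by Gal4-ERK5 fusion binding five Gal4 sites before minimal TATA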). The following applies: HeLa Gal4-ERK5 transactivation, 18 h, at 5 µM, stronger effect = higher value.
Assay [17] is described as follows: JHH-DIPG-1 glioma cell viability, MIPE5.0 library, CellTiter-Glo luminescence, qHTS (AID 1347067; cut-off not given, nearly all actives have AC50 up to about 26 µM;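 further: cells exposed to compound for 48 hours before readout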). The following applies: JHH-DIPG-1 glioma viability, CellTiter-Glo ATP luminescence.
Assay [18] in a line: compounds altering circadian rhythm period length – cell-based, LOPAC library, luminescence reporter (AID 2774; call rule not given here;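 further: values are relative to mean of DMSO wells on each plate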). The following applies: circadian reporter cells, at 7 µM, actives lie on both sides.
The mark [19] stands for this setting: stronger effect = lower value, cell number ratio, induced over uninduced.
[20] abbreviates: measured here: relative caspase fold change +Dox/-Dox.
The mark [21] stands for this setting: measured here: total cells with miR-34 induction, stronger effect = lower value.
Where [22] appears, read: measured here: total cells without miR-34 induction.

Where “and” joins values, the source holds several entries; their conditions need not be identical. Identical values can stand only once. Results filed as inconclusive are left out. Calls of active or inactive are those of the source. Unless noted, cut-off not given; nearly all actives show AC50 up to about 30 µM.

Sequence of Mitogen-activated protein kinase 7 (Homo sapiens) (Q13164 whole entry, looked up, the tested form may be a part): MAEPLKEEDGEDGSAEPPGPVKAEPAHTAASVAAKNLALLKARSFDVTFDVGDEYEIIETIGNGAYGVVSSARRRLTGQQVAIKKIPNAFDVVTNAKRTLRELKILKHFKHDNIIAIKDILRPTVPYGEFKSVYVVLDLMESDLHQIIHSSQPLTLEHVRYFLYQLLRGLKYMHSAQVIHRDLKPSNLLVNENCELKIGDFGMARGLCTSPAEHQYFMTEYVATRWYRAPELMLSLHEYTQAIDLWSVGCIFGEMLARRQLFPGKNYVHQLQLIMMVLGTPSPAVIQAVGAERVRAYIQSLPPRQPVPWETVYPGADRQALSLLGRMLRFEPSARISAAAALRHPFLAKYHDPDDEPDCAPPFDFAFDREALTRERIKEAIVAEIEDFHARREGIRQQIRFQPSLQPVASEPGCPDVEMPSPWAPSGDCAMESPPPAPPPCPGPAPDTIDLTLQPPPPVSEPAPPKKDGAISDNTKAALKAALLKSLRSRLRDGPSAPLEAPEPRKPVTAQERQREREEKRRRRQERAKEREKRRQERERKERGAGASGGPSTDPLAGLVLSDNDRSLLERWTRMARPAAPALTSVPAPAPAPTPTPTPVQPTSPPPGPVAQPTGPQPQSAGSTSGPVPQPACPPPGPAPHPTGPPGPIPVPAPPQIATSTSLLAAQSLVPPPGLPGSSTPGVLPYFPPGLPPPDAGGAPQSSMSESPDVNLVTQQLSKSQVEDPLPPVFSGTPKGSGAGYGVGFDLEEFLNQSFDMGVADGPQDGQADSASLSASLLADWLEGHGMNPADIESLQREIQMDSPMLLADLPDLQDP

As for `O=C(Nc1nc2ccccc2n1CCN1CCOCC1)c1cccc([N+](=O)[O-])c1`, the parasite load remaining in assay [1] is 33.2% (inactive). Further, the viability in assay [1] amounted to 151%. In addition, the inhibition in assay [2] was -2% (inactive). Also, the fluorescence ratio (interference) in [3] was 1.1 (inactive). Besides, the values for the AC50 in assay [4] and in [5] were 14.8 µM (active) and 10.5 µM (active), respectively. Further, the compound was classed as inactive in assay [6] and in assay [8]. Also, the fold change in assay [7] (setting [19]) is 0.827 (inactive); in [7] (setting [20]), 1.35. Besides, the cell count in assay [7] (setting [21]) is 5540; in [7] (setting [22]), 6700. In assay [9], the z-score was 1.46 (inactive).

Consider `CC(C)(C)NC(=O)Nc1cccc(Nc2ncc(F)c(NC(C)(C)CO)n2)c1`, for which the compound was classed as inactive in assay [4], in [10] and in assay [12]. Moreover, the AC50 in [11] was 4.68 µM (active).

On to `C=CC(=O)Nc1cccc(Nc2nc(NC3CCC(N(C)C)CC3)nc3c2ncn3C(C)C)c1` (configuration not stated), for which the liver cell % of control in [13] came out at 43.6%. Moreover, the parasite % of control in [13] was 15.4% (inactive). The values for the AC50 in assay [4] and in [5] were 0.187 µM (active) and 0.0235 µM (active), respectively.

As to `C[C@@H](Cc1cc2c(c(C(N)=O)c1)N(CCCO)CC2)NCCOc1ccccc1OCC(F)(F)F`, the compound was classed as inactive in assay [4], in assay [5] and in [12].

Turning to `C=CC(=O)Nc1cc(NC(=O)c2ccc(C)c(NC(=O)c3ccno3)c2)cc(C(F)(F)F)c1`, the AC50 in assay [4] was 16.6 µM (active); in assay [5], 18.7 µM (active); in assay [12] it was 16.6 µM (active).

On to `CC(=O)NC(C)c1ccc(Oc2ccc(OC(C)C)cc2)cc1` (configuration not stated), for which the call in [4] and in [12] was inactive.

For the compound `COc1cc(OC)cc(-c2ccc3ncc4ccc(=O)n(-c5ccc(N6CCNCC6)c(C(F)(F)F)c5)c4c3c2)c1`, the AC50 is 16.6 µM (active) in assay [4], 2.64 µM (active) in assay [5] and 13.2 µM (active) in assay [12].

On to `NC[C@@H]1O[C@H](O[C@H]2[C@@H](O)[C@H](O[C@@H]3[C@@H](O)[C@H](N)C[C@H](N)[C@H]3O[C@H]3O[C@H](CN)[C@@H](O)[C@H](O)[C@H]3N)O[C@@H]2CO)[C@H](N)[C@@H](O)[C@@H]1O`, for which the parasite load remaining in assay [1] is 49.2% (inactive) and 45.9% (inactive). Further, the viability in [1] is 48% and 104%. In addition, the call in [4], in assay [5] and in [12] was inactive. Moreover, the fold change in assay [7] (setting [19]) is 0.891 (inactive) and 0.964 (inactive); in [7] (setting [20]) it was 0.356 and 1.26. The cell count is 8260 and 10600 in assay [7] (setting [21]); 9270 and 11000 in assay [7] (setting [22]). Besides, the z-score in [14] (MELAS cybrid survival, CellTiter-Glo 48 h, stronger effect = higher value) is -0.364 (inactive) and -0.26 (inactive); in [14] (Rieske KO mouse fibroblast survival, CellTiter-Glo 72 h) it was -0.155 and -1.25; in assay [9], 0.135 (inactive). For the same compound, the remaining NAD in [15] was 10 nM (inactive). Also, the luciferase signal in assay [16] was 28 AU (inactive).

For `CC(C)N(CC[C@H](c1ccccc1)c1cc(CO)ccc1O)C(C)C`, the outcome in assay [4], in [5] and in [12] was inactive.

In the case of `CC(=O)NCCC(=O)N[C@@H](CCC(N)=O)C(=O)N[C@@H](CO)C(=O)N[C@@H](CCC(N)=O)C(=O)N[C@@H](CCC(N)=O)C(=O)N[C@H](C(=O)N[C@@H](Cc1ccccc1)C(=O)N[C@]1(C)CCCCCC/C=C\CCC[C@@](C)(C(=O)N[C@@H](CCC(N)=O)C(=O)N[C@@H](CC(N)=O)C(N)=O)NC(=O)[C@H](CC(C)C)NC(=O)[C@H](CC(C)C)NC(=O)[C@@H](CCCNC(=N)N)NC(=O)[C@H](Cc2c[nH]c3ccccc23)NC(=O)[C@H](CC(C)C)NC(=O)[C@H](CC(N)=O)NC1=O)[C@H](C)O`, the compound was classed as inactive in assay [4], in assay [11], in assay [17] and in assay [6].

For `O=c1[nH]c(=O)n([C@H]2C[C@H](O)[C@@H](CO)O2)cc1/C=C/Br`, the period change in [18] is -0.01 h (inactive). Besides, the inhibition in assay [2] is -1% (inactive). Further, the fluorescence ratio (interference) in assay [3] is 1 (inactive). For the same compound, the outcome in assay [4], in assay [5] and in assay [12] was inactive.

With `CNC1[C@@H](O)C(O[C@@H]2C(O)C(O[C@H]3O[C@H]([C@@H](C)NC)CC[C@H]3N)[C@@H](N)C[C@H]2N)OC[C@]1(C)O` (some centres not stated), the result in [4], in assay [5] and in assay [12] was inactive.

Source of the values: PubChem BioAssay.
